Measured values from PubChem BioAssay (EPA / NIEHS).
Results filed as inconclusive are left out. Activity calls are given as the source filed them. How the source made its calls: active means hit-call score of the fitted dose curve at least 0.9, where 1 is the maximum; inconclusive means response in the unintended direction; inactive means score below 0.9.

The compounds below were run against Oxysterols receptor LXR-alpha (Homo sapiens) (UniProt Q13133) (assay: ATG_LXRa_TRANS: Attagene TRANS-FACTORIAL HepG2 Assay for human Liver X Receptor alpha (LXRa) (AID 2282980)). Details: HepG2 Attagene TRANS reporter, LXRa transactivation.
Protocol: ATG_TRANS is a cell-based, multiplexed-readout assay that uses HepG2, a human liver cell line, with measurements taken at 24 hours after chemical dosing in a 24-well plate.ATG_LXRa_TRANS is one of 30 assay component(s) measured or calculated from the ATG_TRANS assay. It is designed to make measurements of mRNA induction, a form of inducible reporter, as detected with fluorescence intensity signals by Reverse transcription polymerase chain reaction (RT-PCR) and Capillary electrophoresis technology.Data from the assay component ATG_LXRa_TRANS was analyzed into 1 assay endpoint. This assay endpoint, ATG_LXRa_TRANS, was analyzed in the positive analysis fitting direction relative to DMSO as the negative control and baseline of activity. Using a type of inducible reporter, measures of mRNA for gain-of-signal activity can be used to understand the reporter gene at the transcription factor-level as they relate to the gene NR1H3. Furthermore, this assay endpoint can be referred to as a primary readout, because this assay has produced multiple assay endpoints where this one serves a reporter gene function. To generalize the intended target to other relatable targets, this assay endpoint is annotated to the nuclear receptor intended target family, where the subfamily is non-steroidal.
Human liver HepG2 cells are transiently transfected with multiple reporter transcription units (MRTUs) in 6-well plates using FuGene 6 reagent (Roche; 3 ml FuGene/1 mg DNA). The MRTU constructs are regulated by a cis-regulating element (promoter). […] A major difference between the CIS and TRANS system is that in CIS activities of endogenous TFs are measured, whereas the TRANS assay evaluates changes in activities of exogenous, chimeric NR-Gal4 proteins. […] At the end of 24 hour incubation, total RNA was isolated using TriZol reagent (Invitrogen). The isolated RNA is then reverse-transcribed using oligo(dT) primer and Mo-MLV reverse transcriptase (Invitrogen) with DNAse I (Ambion) treatment for 30 min. The one-tenth of the produced cDNA was amplified by PCR using Taq DNA polymerase (Invitrogen) and two reporter sequence-specific primers. The PCR products were fluorescently labeled by primer extension with 6-arboxyfluorescein (6-FAM) 5'-labeled reporter sequence-specific primer (2 min at 95 C, 20 s at 68 C and 10 min at 72 C) and these products were digested with 5U of HpaI (New England Biolabs) for 2h at 37 C. The fragments were purified using Qiaquick PCR columns (Qiagen), analyzed on an ABI 3130xL genetic analyzer (Applied Biosystems) with peak positions identified by using a set of X-rhodamine (ROX)-labeled MapMarker1000 molecular weight standards (BioVentures). The raw capillary electrophoresis data was processed using Attagraph software (Attagene).

Oxysterols receptor LXR-alpha (Homo sapiens), sequence (Q13133 whole entry, looked up): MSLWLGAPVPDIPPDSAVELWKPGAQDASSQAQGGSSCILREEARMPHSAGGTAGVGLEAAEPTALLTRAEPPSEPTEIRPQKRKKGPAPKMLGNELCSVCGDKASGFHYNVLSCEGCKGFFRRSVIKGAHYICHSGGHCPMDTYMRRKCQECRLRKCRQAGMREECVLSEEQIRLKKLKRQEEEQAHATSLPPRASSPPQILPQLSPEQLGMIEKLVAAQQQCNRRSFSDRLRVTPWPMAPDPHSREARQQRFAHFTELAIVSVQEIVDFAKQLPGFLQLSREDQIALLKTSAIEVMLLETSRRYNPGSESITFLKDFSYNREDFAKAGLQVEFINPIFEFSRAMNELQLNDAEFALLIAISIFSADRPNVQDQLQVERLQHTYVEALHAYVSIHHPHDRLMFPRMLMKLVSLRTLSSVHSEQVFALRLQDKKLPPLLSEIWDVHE

| Structure (SMILES) | outcome | AC50 |
| --- | --- | --- |
| CCCCN(CC)c1c([N+](=O)[O-])cc(C(F)(F)F)cc1[N+](=O)[O-] | inactive |  |
| CSc1nc(NC(C)C)nc(NC(C)C)n1 | inactive |  |
| Nc1nc(N)nc(NC2CC2)n1 | inactive |  |
| C[N+]1(C)CCCCC1 | inactive |  |
| CCOP(=S)(Oc1cnc(C(C)(C)C)nc1)OC(C)C (stereo not given) |  | 9.2 µM (active) |
| CSC1=N[C@@](C)(c2ccccc2)C(=O)N1Nc1ccccc1 | inactive |  |
| CCOP(=O)(NC(C)C)Oc1ccc(SC)c(C)c1 (stereo not given) | inactive |  |
| CC(COc1ccc(Oc2ccccc2)cc1)Oc1ccccn1 (stereo not given) | inactive |  |
| CCc1cnc(C2=NC(C)(C(C)C)C(=O)N2)c(C(=O)O)c1 (stereo not given) | inactive |  |
| CC(C)N(C(=O)SCC(Cl)=C(Cl)Cl)C(C)C |  | 29.1 µM (active) |
| CCCSP(=O)(OCC)Oc1ccc(Br)cc1Cl (stereo not given) | inactive |  |
| CCC(=O)Nc1ccc(Cl)c(Cl)c1 | inactive |  |
| CN(C)NC(=O)CCC(=O)O | inactive |  |
| CCOP(=S)(OCC)OC(Cl)C(Cl)(Cl)Cl (stereo not given) | inactive |  |
| CCC(=NOC/C=C/Cl)C1=C(O)CC(C2CCOCC2)CC1=O (stereo not given) | inactive |  |
| CC(=NC#N)N(C)Cc1ccc(Cl)nc1 | inactive |  |
| CCNc1nc(Cl)nc(NC(C)(C)C#N)n1 | inactive |  |
| CN1COCN(Cc2cnc(Cl)s2)C1=N[N+](=O)[O-] | inactive |  |
| C[Si](Cn1cncn1)(c1ccc(F)cc1)c1ccc(F)cc1 | inactive |  |
| CN(C)[C@@H]1C(=O)C(C(N)=O)=C(O)[C@@]2(O)C(=O)C3=C(O)c4c(O)cccc4[C@@](C)(O)[C@H]3[C@H](O)[C@@H]12 | inactive |  |

| Structure (SMILES) | outcome | AC50 |
| --- | --- | --- |
| O=c1ccc(=O)[nH][nH]1 | inactive |  |
| CCOC(=O)COc1cc(-c2nn(C)c(OC(F)F)c2Cl)c(F)cc1Cl | inactive |  |
| CCCCOC(=O)c1ccccc1C(=O)O | inactive |  |
| Nc1c(Cl)cc([N+](=O)[O-])cc1Cl | inactive |  |
| CON=C(C(=O)OC)c1ccccc1CON=C(C)c1cccc(C(F)(F)F)c1 | inactive |  |
| CC[C@H](C)[C@H]1O[C@]2(C=C[C@@H]1C)C[C@@H]1C[C@@H](C/C=C(\C)[C@@H](O[C@H]3C[C@H](OC)[C@@H](O[C@H]4C[C@H](OC)[C@@H](NC)[C@H](C)O4)[C@H](C)O3)[C@@H](C)/C=C/C=C3\CO[C@@H]4[C@H](O)C(C)=C[C@@H](C(=O)O1)[C@]34O)O2 | inactive |  |
| S=C1NCCN1 | inactive |  |
| COP(=O)(OC)C(O)C(Cl)(Cl)Cl (stereo not given) | inactive |  |
| CC(C)=CC1C(C(=O)OCN2C(=O)C3=C(CCCC3)C2=O)C1(C)C (stereo not given) | inactive |  |
| CCCCOC(=O)[C@@H](C)Oc1ccc(Oc2ccc(C#N)cc2F)cc1 | inactive |  |
| CCOC(=O)CC(SP(=O)(OC)OC)C(=O)OCC (stereo not given) | inactive |  |
| CCCSP(=O)(OCC)SCCC | inactive |  |
| Cc1nn(-c2cc(NS(C)(=O)=O)c(Cl)cc2Cl)c(=O)n1C(F)F | inactive |  |
| CCOP(=S)(OCC)Oc1cc(C)nc(C(C)C)n1 | inactive |  |
| C=C(C)[C@H]1Cc2c(ccc3c2O[C@@H]2COc4cc(OC)c(OC)cc4[C@@H]2C3=O)O1 | inactive |  |
| N#CSCSC#N | inactive |  |
| CNC(=O)Oc1cccc2c1OC(C)(C)O2 | inactive |  |
| COc1cc(OC)nc(Sc2cccc(Cl)c2C(=O)O)n1 | inactive |  |
| CC(C1CC1)C(O)(Cn1cncn1)c1ccc(Cl)cc1 (stereo not given) | inactive |  |
| CC1(C(=O)Nc2ccc(O)c(Cl)c2Cl)CCCCC1 |  | 50 µM (active) |
